# Most compounds without a hit are left out; they make up all but 3.4% or so of the library.
# esBAF inh: blocks esBAF chromatin remodeling in mouse ES cells; AID 602393; hit rate 2% among 350,000; reporter increase, % at 12.5 µM; Bmi1-luciferase knock-in reporter, 24 h; 100% = twice the neutral-well signal; in the data active means activation above about 40%; inconclusive means no clear call, values can overlap the other calls;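 further: 0% = median of the plate's neutral control wells and 100% = double that signal; a rise in the Bmi1 reporter signal indicates esBAF inhibition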
# Env fusion inh: blocks HIV Env-driven cell-cell fusion | HeLa-JRFL Env/CEM21 cell fusion, luciferase | inhibition, % at 12.3 µM | hit rate 1.1% among 360,000 | AID 651610;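 active means mean replicate inhibition score of at least 50 and every replicate individually at or above 50; inconclusive means only one of the two criteria met; inactive means mean below 50 and not all replicates reaching 50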;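 further: 0% = plate neutral controls and 100% = maraviroc near 300 nM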
# miR-122 sensor: blocks miR-122 activity in Huh7 sensor cells | AID 602342 | Huh7 miR-122 Renilla luciferase sensor, 48 h; neutral wells = 0, positive control = 100 | activation (reporter increase), % at 12.5 µM | hit rate 0.3% among 340,000;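 active means mean replicate activation score at least 90 and every replicate individually at or above 90; inconclusive means only one of the two criteria met; inactive means neither criterion met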;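 further: higher luciferase means less miR-122 activity so hits act as miR-122 inhibitors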
# MITF act: activators of MITF-driven TRPM1 promoter activity in SK-MEL-5 cells | SK-MEL-5 TRPM1-promoter luciferase, 24 h; % of positive control, neutral wells = 0 | activation, % at 12.5 µM | hit rate 0.75% among 300,000;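 active means mean activation of at least 80% with every replicate also reaching 80%; inconclusive means mean reaches 80% but some replicate falls short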;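 further: 0% = neutral control wells and 100% = parthenolide positive control wells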
# Wnt bcat act: activators of Wnt/beta-catenin signaling; Wnt/beta-catenin reporter cell assay, activator, plate reader; activation, % at 9.35 µM; hit rate 1.2% among 300,000; AID 743398; in the data active means activation above about 30%, passing the limit was not always enough; inconclusive means no clear call, values can overlap the other calls;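 further: 0% = neutral control wells and 100% = positive control wells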
# * marks the source's active call; other numbers are inactive results; ? = inconclusive; nt = not tested or not shown; [ ] = remark or other dose.
SMILES,esBAF inh,Env fusion inh,miR-122 sensor,MITF act,Wnt bcat act
C=CC[C@H](CC(=O)N(CCO)Cc1ccccc1)C(=O)N[C@H](COC(=O)[C@@H](CC=C)Cc1ccc(F)cc1)C(C)(C)C,-8,12,-5,-12,-4
COc1ccc(C2CC(=O)c3cc(OC)ccc3O2)cc1 (stereo unspecified),52*,-49,nt,45,-1
O=C(C[C@H]1C[C@@H]2c3cc(NC(=O)CC4CC4)ccc3O[C@@H]2[C@@H](CO)O1)NCc1ccccn1,-4,1[16.7 µM],1[16.7 µM],nt,nt
CC(=O)c1c(C)[nH]c(C(=O)OCCCCN2C(=O)c3ccccc3C2=O)c1C,-19,98*,-34,-30,-6
C[C@@H]1CN([C@@H](C)CO)S(=O)(=O)c2ccc(-c3ccncc3)cc2O[C@H]1CN(C)C(=O)c1cccc(F)c1,4,-5[16.7 µM],3[16.7 µM],nt,nt
COc1ccc(C(=O)Nc2cccc3c2CCCC3)cc1,48*,7,nt,nt,3
CSc1ccccc1OCc1cc(C(=O)N(C)C(C)c2ccccn2)no1 (stereo unspecified),0,-17,3,5,-1
CCc1ccc(C(=O)O)cc1,-6,18,-6,10,1
C[C@H]1CCCCO[C@H](CN(C)S(=O)(=O)c2ccccc2)[C@@H](C)CN([C@@H](C)CO)C(=O)c2cc(NC(=O)CCCN(C)C)ccc2O1,5,2[16.7 µM],12[16.7 µM],nt,nt
COc1ccc(-c2cc3ccc(OC)cc3cn2)cc1,-65,-70,1,-16,7
COC(=O)[C@]12CCCCC=C1N(Cc1ccccc1)C(=O)[C@H](CC(=O)NCc1ccc(OC)c(OC)c1)C2,nt,-22,nt,nt,0
CCN(CC)C(=S)SCC(=O)Nc1ccc(F)cc1,nt,nt,1,6,nt
Cc1cc(C)cc(NS(=O)(=O)c2ccc(-c3cnc(C4CC4)o3)cc2)c1,-40,-33,375*,-37,-9
O=C(NCC[C@@H]1CC[C@@H](NS(=O)(=O)c2ccc(F)cc2)[C@@H](CO)O1)Nc1ccc(Cl)cc1,18,31[16.7 µM],5[16.7 µM],nt,nt
C[C@@H]1CN([C@H](C)CO)C(=O)c2cc(NC(=O)Nc3ccc4c(c3)OCO4)ccc2O[C@@H]1CN(C)S(=O)(=O)c1cccs1,-2,7[16.7 µM],10[16.7 µM],nt,nt
O=C1CCCCC1Sc1nnc(-c2ccc3c(c2)OCO3)o1 (stereo unspecified),nt,68*,nt,-43,-19
Cc1cccc(NC(=S)Nc2cccc3ccccc23)c1,35,-11,3,-20,3
CN(C)N=Nc1nc[nH]c1C(N)=O,1,38,-2,6,3
CSc1ccccc1COC(=O)Nc1ccccc1C,6,1,3,6,-1
COc1ccc(C2CC(c3ccc4ccccc4c3OC(C)=O)=NN2C(C)=O)cc1 (stereo unspecified),nt,-84,4,nt,58*
CSc1nc2ccc(NC(=O)NC(=O)c3c(F)cccc3F)cc2s1,nt,-34,nt,nt,15
Nc1nc(N)nc(-c2cccc(Br)c2)n1,38,-9,7,41,36*
O=C(C[C@H]1CC[C@H]2NC[C@H](O)COC[C@@H]2O1)NCCN1CCCCC1,-5,0[16.7 µM],-4[16.7 µM],nt,nt
Cc1ccc(-c2ccc3c(c2)O[C@H](CN(C)S(C)(=O)=O)[C@H](C)CN([C@@H](C)CO)S3(=O)=O)cc1,4,0[16.7 µM],15[16.7 µM],nt,nt
O=C(Nc1cccc(C(F)(F)F)c1)c1ccc(Cn2cc(Br)cn2)o1,-8,79*,6,-10,-5
SMILES,esBAF inh,Env fusion inh,miR-122 sensor,MITF act,Wnt bcat act
COc1ccc(OC(F)(F)F)cc1CC1(C)C(=O)Nc2cccc(Cl)c21 (stereo unspecified),-10,83*,2,nt,0
CCOc1ccc(NC(=O)c2ccccc2OCC(=O)c2ccccc2)cc1,44*,-183,3,nt,nt
O=C(NC(=S)Nc1cccc(O)c1)C12CC3CC(CC(C3)C1)C2,47*,-5,18,nt,22
O=C1CNC(=S)N1CCc1ccc(O)c(O)c1,nt,6,-11,nt,50*
O=C(OCC(=O)c1cccs1)c1ccccc1,47*,-119,5,25,0
Nc1ccccc1C(=O)N/N=C1/C2CN3CCN(C2)CC1(Cc1ccccc1)C3,nt,2,-4,14,2
COc1ccccc1-c1nc(SCC(=O)Nc2ccccc2F)n[nH]1,-5,70*,nt,-19,-4
CCOc1ccc(-c2nnc(-c3cccs3)o2)cc1OCC,11,-60,4,nt,nt
COc1ccc(S(=O)(=O)N(C)C[C@@H]2Oc3ccc(NC(=O)Nc4cccc5ccccc45)cc3C(=O)N([C@@H](C)CO)C[C@@H]2C)cc1,nt,20[16.7 µM],nt,nt,nt
C[C@@H]1CN([C@H](C)CO)C(=O)c2cc(-c3ccc(F)cc3)cnc2O[C@H]1CN(C)C(=O)Cc1ccccn1,-3,16[16.7 µM],-1[16.7 µM],nt,nt
C[C@@H]1CN([C@H](C)CO)C(=O)Cc2cc(NC(=O)Nc3ccc(F)cc3)ccc2O[C@H]1CN(C)S(=O)(=O)c1ccc(Cl)cc1,0,4[16.7 µM],5[16.7 µM],nt,nt
O=C(Nc1ccc(F)cc1)c1ccc2ncsc2c1,?,-37,4,73,20
COc1ccc(N=C2C(=S)N(c3ccc(OC)cc3)C(=NS(=O)(=O)c3ccccc3)N2c2ccccc2)cc1,nt,-78,2,9,68*
Cc1ccc(/C=C2\SC(=S)N(CCCC(=O)Nc3ccc(O)cc3)C2=O)cc1,-85,64*,3,-21,7
C[C@H](CO)N1C[C@H](C)[C@H](CN(C)Cc2ccc(C(F)(F)F)cc2)OCCCC[C@H](C)Oc2ccc(NC(=O)Nc3ccc4c(c3)OCO4)cc2C1=O,0,69*[16.7 µM],4[16.7 µM],nt,nt
Nc1c(C(=O)NC2CCCC2)sc2nc(-c3cccs3)ccc12,nt,-29,22,33,nt
Cc1ccc(CSc2nnc(-c3ccccn3)n2N)cc1,nt,-6,-4,nt,2
CS(=O)(=O)Nc1ccc2c(c1)[C@H]1C[C@@H](CC(=O)N3CCCCC3)O[C@H](CO)[C@H]1O2,-1,nt,-1[16.7 µM],nt,nt
CCC(C)(C)NC(=O)C(c1ccc(C)cc1)N(CC1CCCO1)C(=O)c1csnn1 (stereo unspecified),-4,72*,nt,-3,2
Cc1nnc(SCC(=O)Nc2ccccc2)c2ccccc12,69*,-4,-3,37,-14
Cc1occc1C(=O)Nc1sc2c(c1C(N)=O)CCCCC2,47*,nt,16,69,nt
N#C/C(=C\c1ccc(OCc2ccccc2)cc1)C(N)=O,nt,-8,nt,63,41*
[O-]/[N+](=N\Nc1ccc(Cl)cc1)c1ccccc1,52*,-48,-1,75,3
O=C(c1ccccc1F)N1C[C@H]2O[C@@H](CNS(=O)(=O)c3ccccc3)CC[C@H]21,nt,55[16.7 µM],nt,nt,nt
C[C@@H]1CN([C@@H](C)CO)C(=O)Cc2cc(NS(=O)(=O)c3ccc(Cl)cc3)ccc2O[C@H]1CN(C)S(C)(=O)=O,-2,2[16.7 µM],3[16.7 µM],nt,nt
COc1ccc(NC(=O)c2ccc(-c3c(C)noc3C)c3ccoc23)cc1,56*,10,0,nt,23
COc1ccc(/C=N/N2CCOCC2)cc1O,20,-6,-4,14,nt
COc1ccc(/C(=N/Nc2ncnc3ccccc23)C(=O)O)cc1,59*,-15,10,-1,21
C[C@@H]1CCCCO[C@@H](CN(C)Cc2ccc(C(F)(F)F)cc2)[C@H](C)CN([C@@H](C)CO)C(=O)c2cc(NS(=O)(=O)c3ccc(Cl)cc3)ccc2O1,8,3[16.7 µM],-11[16.7 µM],nt,nt

# Assay outcomes deposited in PubChem BioAssay by Broad Institute.
